This note sets out measurements from PubChem BioAssay.

In test [1] the test system is XIP peptide (Xip251-270) binding. The test is described as follows: small-molecule binders of XIP peptide, primary screen, biochemical, small-molecule microarray, fluorescence 635/667 nm, 0.1 µg/mL protein (AID 1182). The settings on record: fluorescent protein binding, 635 nm, higher = more signal, called active from +8 up or from −8 down.
The subject of test [2] is XIP peptide (Xip251-270). The test is described as follows: small-molecule binders of XIP peptide, primary screen, biochemical, small-molecule microarray, fluorescence 635/667 nm, 0.5 µg/mL protein (AID 1183). To be noted: small-molecule microarray binding, fluorescence 635 nm; higher = more signal.
Test [3] can be described thus: Plasmodium falciparum growth inhibition, primary screen, strain 3D7, DAPI fluorescence, 100 nL (AID 1184).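 Further: parasites grown inside human red blood cells in medium with human serum.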 The settings on record: P. falciparum 3D7 growth, 3 d, higher = more signal.
In test [4] the target is Homeobox protein Hox-A13 (Mus musculus) (UniProt Q62424). The test is described as follows: inhibitors of HoxA13-DNA binding, primary screen, biochemical, fluorescence polarization, labeled oligonucleotide (AID 1185). The settings on record: 15 min, higher = more signal, called active from +8 up or from −8 down.
Chain of Homeobox protein Hox-A13 (Mus musculus) (Q62424 whole entry, looked up): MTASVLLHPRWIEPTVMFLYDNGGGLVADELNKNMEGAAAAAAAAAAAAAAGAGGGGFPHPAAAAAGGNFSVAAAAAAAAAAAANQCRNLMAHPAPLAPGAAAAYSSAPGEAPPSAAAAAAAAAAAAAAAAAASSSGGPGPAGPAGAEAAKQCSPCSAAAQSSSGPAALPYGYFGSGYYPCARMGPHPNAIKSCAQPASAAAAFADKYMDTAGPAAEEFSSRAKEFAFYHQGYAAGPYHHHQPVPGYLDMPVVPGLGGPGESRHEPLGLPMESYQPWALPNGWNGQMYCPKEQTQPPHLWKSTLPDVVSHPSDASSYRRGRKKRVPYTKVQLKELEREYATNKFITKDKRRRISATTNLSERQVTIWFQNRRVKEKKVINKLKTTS
A short description of test [5]: inhibitors of hydroxyurea-induced Chk1 phosphorylation, primary screen, imaging, HeLa, phospho-Chk1 antibody, percent positive cells (AID 1186). To be noted: hydroxyurea-induced phospho-Chk1 immunofluorescence imaging, higher = more signal.
Test [6] in a line: inhibitors of hydroxyurea-induced Chk1 phosphorylation, primary screen, imaging, HeLa, phospho-Chk1 nuclear intensity (AID 1187). To be noted: hydroxyurea-induced phospho-Chk1 immunofluorescence imaging, higher = more signal.

Each structure is given as a SMILES string. Calls of active or inactive are those of the source. Unless noted, how the calls were made is not given here.

Take `CC1CC/C=C\[C@H]2OC34C=CCN(c5ccc6ccccc6c5)C(=O)[C@H]3N(CCO)C(=O)[C@@H]4C2C(=O)O1` (stereo partly drawn): the composite z-score in test [1] was 0.866 (inactive); in test [2] it was 0.492. In addition, the z-score in test [3] was -0.607; in test [4] it was -5.51 (inactive); in test [5], -0.209 (inactive); in test [6], -0.434 (inactive).

As for `COc1ccc([Si](C)(C)[C@H]2[C@H](CCn3cc([C@H](O)c4ccccc4)nn3)O[C@@]3(C(=O)N(C)c4ccccc43)[C@@H]2C)cc1`, the composite z-score in test [1] was 0.014 (inactive); in test [2] it was -0.325. Moreover, the z-score in test [3] is -1.52; in test [4], -6.41 (inactive); in test [5], -0.179 (inactive); in test [6] it was 0.36 (inactive).

Take `COc1ccc(NC(=O)O[C@H]2[C@H](OC(=O)c3cc4ccccc4[nH]3)[C@@H](OC(=O)c3cc4ccccc4[nH]3)[C@@H](OC)O[C@@H]2CO)cc1`: the composite z-score in test [1] was 1.54 (inactive); in test [2] it was -0.135. The z-score in test [3] was -2.16; in test [4] it was -3.86 (inactive); in test [5] it was -0.335 (inactive); in test [6], -0.331 (inactive).

In the case of `O=C(CS)NCCCCCNC(=O)[C@H]1C[C@H]2C(=O)NCC(=O)N2[C@H]1c1ccc(O)cc1`, the figures for the composite z-score in test [1] and in test [2] were -0.344 (inactive) and 0.149, respectively. In addition, the z-score in test [3] is 0.201; in test [4], -1.2 (inactive); in test [5], -0.831 (inactive); in test [6], -0.795 (inactive).

Regarding `[N-]=[N+]=NCc1ccccc1[C@@H]1OC(c2ccc(OCCCO)cc2)=N[C@]1(CCS(=O)(=O)c1ccccc1)C(=O)N1CCCCC1`, the composite z-score was 0.603 (inactive) in test [1] and 0.772 in test [2]. Also, the z-score in test [3] was -2.23; in test [4] it was -1.6 (inactive); in test [5], 0.202 (inactive); in test [6], 0.161 (inactive).

As for `NC(=O)[C@@H]1[C@H]2C(=O)O[C@H](c3ccccc3)[C@H](c3ccccc3)N2[C@H](c2ccc(O)cc2)[C@@]12C(=O)Nc1ccc(C#CC3=CCCCC3)cc12`, the composite z-score in test [1] is 0.799 (inactive); in test [2] it was 0.619. Moreover, the z-score in test [3] is -0.303; in test [4], -0.487 (inactive); in test [5], 0.0025 (inactive); in test [6], 0.518 (inactive).

In the case of `COCCOC(=O)N1C(=O)[C@@]2(c3cc(C#CC4(O)CCCCCC4)ccc31)[C@H](c1ccccc1OCCO)N1[C@H](c3ccccc3)[C@H](c3ccccc3)OC(=O)[C@H]1[C@@H]2C(=O)N1CCc2cc(OC)c(OC)cc2C1`, the composite z-score in test [1] was 0.164 (inactive); in test [2], 0.741. Further, the z-score in test [3] was -1.89; in test [4], -0.494 (inactive); in test [5], -0.149 (inactive); in test [6] it was 0.27 (inactive).

`CC(=CC1CCCCC1)[C@@H](NC(=O)c1cccnc1)c1ccc(-c2ccccc2)cc1`: the values for the composite z-score in test [1] and in test [2] were -0.486 (inactive) and -0.434, respectively. Further, the z-score was -0.412 in test [3], -0.427 (inactive) in test [4], 1.6 (inactive) in test [5] and -0.72 (inactive) in test [6].

With `O=C(CS)NCCCCCNC(=O)[C@@H]1C[C@@H]2C(=O)NCC(=O)N2[C@@H]1c1ccc(O)cc1`, the composite z-score in test [1] is 0.366 (inactive); in test [2] it was 0.352. Further, the z-score in test [3] is -1.16; in test [4], -1.43 (inactive); in test [5] it was 0.258 (inactive); in test [6], 0.425 (inactive).

Consider `COc1ccc(-c2cc3c(c(Cc4ccccc4)n2)[Si](C(C)C)(C(C)C)OC3)cn1`, for which the figures for the composite z-score in test [1] and in test [2] were 0.684 (inactive) and -0.342, respectively. Besides, the z-score in test [3] is -2.79; in test [4], -2.5 (inactive); in test [5], -0.24 (inactive); in test [6], -0.828 (inactive).

Turning to `COC(=O)[C@]1(Cc2ccccc2)N=C(c2ccc(OCCCO)cc2)O[C@@H]1c1ccccc1N=[N+]=[N-]`, the composite z-score was 0.062 (inactive) in test [1] and 0.685 in test [2]. The z-score is -2.27 in test [3], -2.66 (inactive) in test [4], -0.566 (inactive) in test [5] and -0.724 (inactive) in test [6].

In the case of `CN1C(=O)C2C=CC(C(O)c3ccccc3)N(N3CCCCC3)C2C1=O` (stereo not drawn), the composite z-score was 0.344 (inactive) in test [1] and 0.797 in test [2]. For the same molecule, the z-score in test [3] is -0.261; in test [4], -5.01 (inactive); in test [5], 0.246 (inactive); in test [6], -0.455 (inactive).

In the case of `CCOC(=O)C[C@H]1[C@H](OC(=O)c2ccc(C(=O)c3ccccc3)cc2)[C@@H](NC(=O)Cc2ccc(OC)cc2)c2cc(OCCCO)ccc2N1C(=O)c1ccc2ccccc2n1`, the composite z-score was 0.845 (inactive) in test [1] and 0.172 in test [2]. Further, the z-score in test [3] is -0.129; in test [4], -1.9 (inactive); in test [5], 0.112 (inactive); in test [6], -0.189 (inactive).

For the molecule `CC(C)NC(=O)[C@@H]1c2ccccc2C(=O)N(C(C)C)[C@H]1c1ccc(CO)cc1`, the composite z-score in test [1] was 0.736 (inactive); in test [2], 0.226. Also, the z-score is -0.25 in test [3], -2.52 (inactive) in test [4], -0.0669 (inactive) in test [5] and 0.385 (inactive) in test [6].

On to `O=C(CS)NCCCCCNC(=O)[C@H]1C[C@H]2C(=O)NCC(=O)N2[C@H]1c1cccc(OCCO)c1`, for which the composite z-score in test [1] was -0.109 (inactive); in test [2], 0.388. The z-score was 1.01 in test [3], -1.67 (inactive) in test [4], -0.56 (inactive) in test [5] and -0.321 (inactive) in test [6].

Consider `CCOC(=O)C1=CC[C@@H](c2ccccc2)N(S(=O)(=O)c2ccc(C)cc2)[C@H]1c1ccc(CC)cc1`, for which the figures for the composite z-score in test [1] and in test [2] were -0.223 (inactive) and 0.487, respectively. Further, the z-score in test [3] was -1.89; in test [4], 0.868 (inactive); in test [5], -0.0619 (inactive); in test [6], -0.606 (inactive).

For `COC(=O)C(CC#Cc1ccc2c(c1)[C@]1(C(=O)N2)[C@H](c2ccc(O)cc2)N2[C@H](c3ccccc3)[C@H](c3ccccc3)OC(=O)[C@H]2[C@@H]1C(=O)N1CCN(c2ncccn2)CC1)C(=O)OC`, the composite z-score in test [1] is 0.655 (inactive); in test [2], 0.826. The z-score in test [3] was -2.26; in test [4], -1.65 (inactive); in test [5] it was -0.231 (inactive); in test [6], -0.514 (inactive).

As for `NC(=O)[C@@H]1[C@H]2C(=O)O[C@H](c3ccccc3)[C@H](c3ccccc3)N2[C@H](c2ccc(OCCO)cc2)[C@@]12C(=O)Nc1ccc(C#CC3=CCCCC3)cc12`, the figures for the composite z-score in test [1] and in test [2] were 0.124 (inactive) and 0.581, respectively. Also, the z-score in test [3] was -0.962; in test [4], 1.05 (inactive); in test [5], -0.0315 (inactive); in test [6], 0.0692 (inactive).
